# Data as given in PubChem BioAssay.
# “And” between values parts separate entries of the source, which are not always exact repeats. Equal entries are not always repeated. Inconclusive results are not listed. The source made the active and inactive calls. Cut-off read from the data, not from the text of the source, unless noted: active = inhibition above about 80%; inactive = the rest.
# Key:
# [1] = viability loss in pontine glioma line – cell-based, SU-DIPG-XXV, MIPE5.0, CellTiter-Glo, qHTS, dose response (AID 1347065; cut-off not given, nearly all actives have AC50 up to about 26 µM;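 note: cells exposed to compound for 48 hours before ATP readout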); conditions: CellTiter-Glo ATP luminescence
# [2] = SU-DIPG-VI glioma cell viability, MIPE4.0 library, CellTiter-Glo luminescence, qHTS (AID 1347066; cut-off not given, nearly all actives have AC50 up to about 30 µM;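 note: cells exposed to compound for 48 hours before readout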); conditions: CellTiter-Glo ATP luminescence
# [3] = SU-DIPG-XXV glioma cell viability, MIPE5.0 library, qHTS (AID 1347068; cut-off not given, nearly all actives have IC50 up to about 30 µM)
# [4] = biological target: NAD(+) hydrolase SARM1 (Homo sapiens) (UniProt Q6SZW1); experiment: SARM1 TIR NADase inhibitors, cell lysate, NAD-Glo luminescence (AID 1508614;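 active = compound whose remaining NAD level is above about 45 nM, limit read from the data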;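 note: higher remaining NAD means stronger inhibition of SARM1 NADase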); conditions: SAM-TIR HEK293T lysate NADase, at 1 µM, stronger effect = higher value
# NAD(+) hydrolase SARM1 (Homo sapiens), sequence (Q6SZW1 whole entry, looked up, the tested form may be a part): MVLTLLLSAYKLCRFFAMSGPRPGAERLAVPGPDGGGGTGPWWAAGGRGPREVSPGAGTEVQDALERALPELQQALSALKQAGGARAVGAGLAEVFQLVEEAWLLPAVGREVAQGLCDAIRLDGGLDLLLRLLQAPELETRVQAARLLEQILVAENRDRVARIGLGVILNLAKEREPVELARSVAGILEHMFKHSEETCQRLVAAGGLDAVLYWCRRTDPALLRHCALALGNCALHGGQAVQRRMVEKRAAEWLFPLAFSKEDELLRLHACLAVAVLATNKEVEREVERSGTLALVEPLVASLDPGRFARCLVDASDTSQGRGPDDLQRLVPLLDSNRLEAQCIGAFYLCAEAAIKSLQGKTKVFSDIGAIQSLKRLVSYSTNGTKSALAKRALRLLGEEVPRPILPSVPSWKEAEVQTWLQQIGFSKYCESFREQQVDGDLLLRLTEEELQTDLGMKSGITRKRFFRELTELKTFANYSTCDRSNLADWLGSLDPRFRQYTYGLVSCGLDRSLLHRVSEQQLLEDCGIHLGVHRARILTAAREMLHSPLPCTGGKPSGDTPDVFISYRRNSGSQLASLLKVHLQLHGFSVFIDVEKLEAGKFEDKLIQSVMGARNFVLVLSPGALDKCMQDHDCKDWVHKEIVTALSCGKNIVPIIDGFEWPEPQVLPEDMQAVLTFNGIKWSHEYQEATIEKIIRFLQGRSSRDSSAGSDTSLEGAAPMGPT
# [5] = biological target: Mitogen-activated protein kinase 7 (Homo sapiens) (UniProt Q13164); experiment: ERK5 transactivation activators in reporter cells, primary screen, cell-based, HTS (AID 1508626;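 active = luciferase signal above three times the same-plate solvent-only control wells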;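 note: luciferase driven by Gal4-ERK5 fusion binding five Gal4 sites before minimal TATA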); conditions: HeLa Gal4-ERK5 transactivation, 18 h, at 5 µM, stronger effect = higher value
# Mitogen-activated protein kinase 7 (Homo sapiens), sequence (Q13164 whole entry, looked up, the tested form may be a part): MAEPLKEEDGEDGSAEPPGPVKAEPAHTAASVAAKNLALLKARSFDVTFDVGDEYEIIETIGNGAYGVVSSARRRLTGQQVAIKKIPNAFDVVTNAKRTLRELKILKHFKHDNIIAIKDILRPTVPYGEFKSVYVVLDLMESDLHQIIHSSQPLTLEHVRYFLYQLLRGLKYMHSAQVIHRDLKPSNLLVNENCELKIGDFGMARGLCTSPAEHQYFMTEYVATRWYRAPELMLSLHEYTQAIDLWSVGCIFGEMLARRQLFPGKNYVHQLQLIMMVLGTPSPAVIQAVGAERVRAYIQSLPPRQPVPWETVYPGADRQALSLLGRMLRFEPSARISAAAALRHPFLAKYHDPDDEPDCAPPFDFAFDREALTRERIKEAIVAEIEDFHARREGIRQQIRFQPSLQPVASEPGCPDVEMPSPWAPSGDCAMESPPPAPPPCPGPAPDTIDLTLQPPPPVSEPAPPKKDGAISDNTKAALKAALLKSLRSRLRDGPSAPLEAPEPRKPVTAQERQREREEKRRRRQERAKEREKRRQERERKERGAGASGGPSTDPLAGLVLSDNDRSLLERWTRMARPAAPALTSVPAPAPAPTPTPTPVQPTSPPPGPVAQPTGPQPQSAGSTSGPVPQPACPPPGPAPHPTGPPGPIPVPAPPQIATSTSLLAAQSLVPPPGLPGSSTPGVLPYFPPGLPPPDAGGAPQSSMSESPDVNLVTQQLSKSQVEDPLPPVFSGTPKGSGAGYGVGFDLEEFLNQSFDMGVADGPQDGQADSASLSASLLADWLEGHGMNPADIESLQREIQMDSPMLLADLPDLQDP
# [6] = viability rescue of complex I mutant cybrids, primary screen, cell-based, galactose medium, ATP luminescence (AID 1645843;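 active = z-score of at least 1.8 in each of two replicates, scored against plate mean and spread of sample wells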;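 note: positive z means more ATP and so rescue of galactose-driven cybrid death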); conditions: complex I mutant cybrid cells, 72 h, stronger effect = higher value
# [7] = LFS_MB_P medulloblastoma growth inhibition, cell-based, chromothripsis tumors, cisplatin or BGB combos (AID 1671449); conditions: LFS_MB_P medulloblastoma cells;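 note: cells exposed for 96 hours; 0% = vehicle DMSO and 100% = killing by high DMSO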
# [8] = HDN33 neuroblastoma growth inhibition, cell-based, chromothripsis tumors, cisplatin or BGB combos (AID 1671450); conditions: HDN33 neuroblastoma cells, stronger effect = higher value;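 note: cells exposed to compound for four days; 0% = vehicle DMSO and 100% = cell killing by high DMSO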
# [9] = ICB984 medulloblastoma cell growth inhibition, synergistic combos for chromothripsis tumors, cisplatin or BGB combos (AID 1671451; call rule not given here;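 note: cells exposed for 96 hours before readout; 0% = vehicle DMSO and 100% = killing by high DMSO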); conditions: ICB984 medulloblastoma cells, drug combinations, stronger effect = higher value
# [10] = LFS_MB_1R medulloblastoma cell growth inhibition, synergistic combos for chromothripsis tumors, cisplatin or BGB combos (AID 1671452); conditions: LFS_MB_1R medulloblastoma cells, stronger effect = higher value;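 note: cells exposed for 96 hours before readout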
# [11] = HTB85 osteosarcoma cell growth inhibition, synergistic combos for chromothripsis tumors, BGB or cisplatin IC20 combos (AID 1671453); conditions: HTB85 osteosarcoma cells, drug combinations, stronger effect = higher value;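 note: cells exposed for 96 hours before readout; 0% = vehicle DMSO and 100% = high DMSO killing control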
# [12] = CRL2098 osteosarcoma cell growth inhibition, synergistic combos for chromothripsis tumors, BGB or cisplatin IC20 combos (AID 1671454); conditions: CRL2098 osteosarcoma cells, drug combinations, stronger effect = higher value;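 note: cells exposed for 96 h before readout; 0% = vehicle DMSO and 100% = killing by high DMSO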
# [13] = HD-MB03 medulloblastoma cell growth inhibition, synergistic combos for chromothripsis tumors, BGB or cisplatin IC20 combos (AID 1671455; in the data active = inhibition above about 83%;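 note: 0% = vehicle DMSO and 100% = high DMSO as cytotoxic control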); conditions: HD-MB03 medulloblastoma cells, stronger effect = higher value
# [14] = sensitizers of A549 cells to miR-34 induction, primary screen, imaging, A549 dox-inducible miR-34, nuclei and caspase counts (AID 1347080;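 active = compounds whose cell count with miR-34 switched on is under 0.7 times the count with it off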); conditions: A549 miR-34 inducible, Hoechst nuclei count, 48 h
# [15] = survival rescue of mitochondrial mutant cells in low glucose, primary screen, MELAS cybrids, Rieske KO mouse fibroblasts, CellTiter-Glo (AID 1508586;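 active = mean z-score across replicates of 1.96 or higher in either the MELAS or the Rieske mutant cell line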;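 note: z relative to plate mean and SD of compound and empty wells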)
# [16] = JHH-DIPG-1 glioma cell viability, MIPE5.0 library, CellTiter-Glo luminescence, qHTS (AID 1347067; cut-off not given, nearly all actives have AC50 up to about 26 µM;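 note: cells exposed to compound for 48 hours before readout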); conditions: JHH-DIPG-1 glioma viability, CellTiter-Glo ATP luminescence
# [17] = measured here: combination with BGB IC40, at 0.05 µM
# [18] = stronger effect = lower value, cell number ratio, induced over uninduced
# [19] = measured here: relative caspase fold change +Dox/-Dox
# [20] = measured here: total cells with miR-34 induction, stronger effect = lower value
# [21] = measured here: total cells without miR-34 induction
# [22] = MELAS cybrid survival, CellTiter-Glo 48 h, stronger effect = higher value
# [23] = Rieske KO mouse fibroblast survival, CellTiter-Glo 72 h
smiles,measurement,setting,value
CC(N)C12CC3CC(CC(C3)C1)C2 (stereo unspecified),outcome,[1],inactive
same,outcome,[2],inactive
same,outcome,[3],inactive
same,remaining NAD,[4],10 nM (inactive)
same,luciferase signal,[5],48 AU (inactive)
same,z-score,[6],1.03 (inactive) and -0.17 (inactive) and -0.24 (inactive)
same,inhibition,"[7]; at 0.5 µM, stronger effect = higher value",6% (inactive)
same,inhibition,"[7]; measured here: combination with BGB IC20, at 0.005 µM",-16.1%
same,inhibition,"[7]; measured here: combination with BGB IC40, at 0.005 µM",-38.1%
same,inhibition,[7]; [17],-30.6%
same,inhibition,"[7]; measured here: combination with cisplatin, at 0.5 µM, stronger effect = higher value",9.24%
same,inhibition,"[7]; measured here: combination with cisplatin, at 5 µM, stronger effect = higher value",-22.9%
same,inhibition,"[8]; BGB combo, at 5 µM",-28.3%
same,inhibition,[8]; at 0.5 µM,-32.5% (inactive)
same,inhibition,"[8]; cisplatin combo, at 5 µM",-20.2%
same,inhibition,"[8]; measured here: with BGB IC20 combination, at 0.5 µM",-33.5%
same,inhibition,"[8]; measured here: with cisplatin IC20 combination, at 0.5 µM",-23.6%
same,inhibition,"[8]; single agent, at 5 µM",-36.9%
same,inhibition,"[9]; BGB IC20 combo, at 0.005 µM",-4.5%
same,inhibition,"[9]; BGB IC40 combo, at 0.005 µM",-19.4%
same,inhibition,"[9]; BGB IC40 combo, at 0.05 µM",-14.2%
same,inhibition,[9]; at 0.5 µM,-43.5% (inactive)
same,inhibition,"[9]; cisplatin combo, at 0.05 µM",-17.4%
same,inhibition,"[9]; cisplatin combo, at 0.5 µM",-54.1%
same,inhibition,"[9]; cisplatin combo, at 5 µM",-42.4%
same,inhibition,"[9]; measured here: 5 uM single agent, at 5 µM",12.3%
same,inhibition,[10]; at 0.5 µM,-32.9% (inactive)
same,inhibition,[10]; [17],-22.2%
same,inhibition,"[10]; measured here: combination with cisplatin, at 0.5 µM",-47.8%
same,inhibition,"[10]; measured here: combination with cisplatin, at 5 µM",-25.5%
same,inhibition,[11]; at 0.5 µM,-15.6% (inactive)
same,inhibition,"[11]; measured here: with BGB IC20, at 0.5 µM",-39.8%
same,inhibition,"[11]; measured here: with BGB IC20, at 5 µM",-20.6%
same,inhibition,"[11]; measured here: with cisplatin IC20, at 0.5 µM",-6.13%
same,inhibition,"[11]; measured here: with cisplatin IC20, at 5 µM",-66.2%
same,inhibition,"[11]; single agent, at 5 µM",-17.9%
same,inhibition,[12]; at 0.5 µM,-53.4% (inactive)
same,inhibition,"[12]; measured here: combination with BGB at IC20, at 0.5 µM",-8.22%
same,inhibition,"[12]; measured here: combination with cisplatin at IC20, at 0.5 µM",-77.6%
same,inhibition,[13]; at 0.5 µM,-18.7% (inactive)
same,inhibition,"[13]; measured here: combo with BGB at IC20, at 0.5 µM",-21.4%
same,inhibition,"[13]; measured here: combo with cisplatin at IC20, at 0.5 µM",-22.1%
CO[C@@H]1[C@@H](OC(N)=O)[C@@H](O)[C@H](Oc2ccc3c(O)c(NC(=O)c4ccc(O)c(CC=C(C)C)c4)c(=O)oc3c2C)OC1(C)C,outcome,[1],inactive
same,outcome,[2],inactive
same,outcome,[3],inactive
same,fold change,[14]; [18],0.761 (inactive)
same,fold change,[14]; [19],1.98
same,cell count,[14]; [20],10300
same,cell count,[14]; [21],13600
same,z-score,[15]; [22],0.0759 (inactive)
same,z-score,[15]; [23],-1.01
same,remaining NAD,[4],10 nM (inactive)
same,luciferase signal,[5],44 AU (inactive)
C#C[C@]1(O)CC[C@H]2[C@@H]3CCc4cc(O)ccc4[C@H]3CC[C@@]21C,AC50,[1],13.2 µM (active)
same,outcome,[2],inactive
same,z-score,[15]; [22],1.16 (inactive)
same,z-score,[15]; [23],0.428
same,remaining NAD,[4],10 nM (inactive)
same,luciferase signal,[5],76 AU (inactive)
CCOC(=O)[C@H](CCc1ccccc1)N[C@@H](C)C(=O)N1CCC[C@H]1C(=O)O,outcome,[1],inactive
same,outcome,[2],inactive
same,outcome,[16],inactive
same,fold change,[14]; [18],0.896 (inactive) and 0.877 (inactive) and 0.886 (inactive)
same,fold change,[14]; [19],0.827 and 3.26 and 1.44
same,cell count,[14]; [20],8260 and 11300 and 10300
same,cell count,[14]; [21],9220 and 12900 and 11600
same,z-score,[15]; [22],-1.03 (inactive) and -0.334 (inactive)
same,z-score,[15]; [23],-0.133 and -0.361
same,remaining NAD,[4],10 nM (inactive)
same,luciferase signal,[5],64 AU (inactive)
same,z-score,[6],0.27 (inactive)
